# Source: PubChem BioAssay AID1159580 (chemical genetic matrix, 2015)
# Values joined by “and” are separate entries in the source; they are usually repeats but may differ in a detail not shown here. Equal values may be shown once. The whole screen tested about 5,500 compounds, of which about 2,000 (36%) were called active. About 18% were inconclusive and are not listed. Rule as the data show it: active = normalized growth mostly below about 0.91 (no sharp cut-off); inconclusive = no clear call, values can overlap the other calls; inactive = mostly above about 0.92. The list shows a part of the results. A structure can be active in one record and inactive in another.
# Test: chemical genetic growth profiling, strain panel (AID 1159580);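 also: tested at 20 µM; growth read once vehicle control cultures reached saturation at 30 °C; 1 = growth at the plate median or of vehicle wells; lower values mean less growth of the strain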
# Conditions: S. cerevisiae deletion strains, growth OD
smiles,measurement,setting,value
Cc1cc(O)c2c(c1)C(=O)c1cc(O)cc(O)c1C2=O,normalized growth,"locus YAL013W, strain DEP1, stronger effect = lower value",0.868 (active)
same,normalized growth,"locus YAL040C, strain CLN3, stronger effect = lower value",0.749 (active)
same,normalized growth,"locus YBR021W, strain FUR4, stronger effect = lower value",0.914 (inactive)
same,normalized growth,"locus YBR229C, strain ROT2, stronger effect = lower value",0.923 (inactive)
same,normalized growth,"locus YCL029C, strain bik1, stronger effect = lower value",0.734 (active)
same,normalized growth,"locus YCL061C, strain MRC1 (second series), stronger effect = lower value",0.986 (inactive)
same,normalized growth,"locus YDL035C, strain GPR1, stronger effect = lower value",0.699 (active)
same,normalized growth,"locus YDL074C, strain BRE1, stronger effect = lower value",0.56 (active)
same,normalized growth,"locus YDL101C, strain DUN1, stronger effect = lower value",0.732 (active)
same,normalized growth,"locus YDL134C, strain PPH21, stronger effect = lower value",0.783 (active)
same,normalized growth,"locus YDL185W, strain tfp1, stronger effect = lower value",0.795 (active)
same,normalized growth,"locus YDL192W, strain arf1, stronger effect = lower value",0.393 (active)
same,normalized growth,"locus YDR101C, strain arx1, stronger effect = lower value",0.584 (active)
same,normalized growth,"locus YDR162C, strain NBP2, stronger effect = lower value",0.483 (active)
same,normalized growth,"locus YDR318W, strain mcm21, stronger effect = lower value",0.712 (active)
same,normalized growth,"locus YDR363W, strain ESC2, stronger effect = lower value",1.02 (inactive)
same,normalized growth,"locus YDR388W, stronger effect = lower value",0.471 (active)
same,normalized growth,"locus YDR502C, strain sam2, stronger effect = lower value",0.56 (active)
same,normalized growth,"locus YEL061C, strain CIN8, stronger effect = lower value",0.745 (active)
same,normalized growth,"locus YER002W, strain NOP16, stronger effect = lower value",0.749 (active)
same,normalized growth,"locus YER110C, stronger effect = lower value",0.671 (active)
same,normalized growth,"locus YER155C, strain BEM2, stronger effect = lower value",0.716 (active)
same,normalized growth,"locus YER167W, strain BCK2, stronger effect = lower value",0.674 (active)
same,normalized growth,"locus YGL078C, strain dbp3, stronger effect = lower value",0.789 (active)
same,normalized growth,"locus YGL086W, strain mad1, stronger effect = lower value",0.645 (active)
same,normalized growth,"locus YGL248W, strain PDE1, stronger effect = lower value",0.853 (active)
same,normalized growth,"locus YGR078C, strain PAC10, stronger effect = lower value",0.723 (active)
same,normalized growth,"locus YGR135W, strain pre9, stronger effect = lower value",0.741 (active)
same,normalized growth,"locus YGR229C, strain SMI1, stronger effect = lower value",0.338 (active)
same,normalized growth,"locus YGR252W, strain gcn5, stronger effect = lower value",0.415 (active)
same,normalized growth,"locus YHR030C, strain SLT2, stronger effect = lower value",0.629 (active)
same,normalized growth,"locus YHR079C, strain IRE1 (second series), stronger effect = lower value",0.854 (active)
same,normalized growth,"locus YHR094C, strain hxt1, stronger effect = lower value",0.673 (active)
same,normalized growth,"locus YHR129C, strain ARP1, stronger effect = lower value",0.705 (active)
same,normalized growth,"locus YHR200W, strain rpn10, stronger effect = lower value",0.75 (active)
same,normalized growth,"locus YIL066C, strain RNR3, stronger effect = lower value",0.688 (active)
same,normalized growth,"locus YIL073C, strain SPO22, stronger effect = lower value",0.959 (inactive)
same,normalized growth,"locus YIL125W, strain kgd1, stronger effect = lower value",0.842 (active)
same,normalized growth,"locus YIR030C, strain dcg1, stronger effect = lower value",0.635 (active)
same,normalized growth,"locus YJL095W, strain BCK1, stronger effect = lower value",0.475 (active)
same,normalized growth,"locus YJL134W, strain LCB3, stronger effect = lower value",0.907 (active)
same,normalized growth,"locus YJL168C, strain set2, stronger effect = lower value",0.818 (active)
same,normalized growth,"locus YJL187C, strain SWE1 (second series), stronger effect = lower value",0.69 (active)
same,normalized growth,"locus YJR043C, strain POL32, stronger effect = lower value",0.708 (active)
same,normalized growth,"locus YJR075W, strain HOC1, stronger effect = lower value",0.998 (inactive) and 0.795 (active)
same,normalized growth,"locus YKL009W, strain mrt4, stronger effect = lower value",0.753 (active)
same,normalized growth,"locus YKL068W, stronger effect = lower value",0.857 (active)
same,normalized growth,"locus YKL085W, strain MDH1 (second series), stronger effect = lower value",0.795 (active)
